Test results published in PubChem BioAssay (Tox21).
“And” between values parts separate entries of the source, which are not always exact repeats. Equal values may be shown once. Results filed as inconclusive are left out. The source made the active and inactive calls. Calls come from the whole dose curve; as a rule, active = well fitted curve in the direction sought with a large enough effect in the repeat runs; inconclusive = weak or mixed curves; inactive = no such curve, though single readings can be large; an effect the other way counts as inactive or inconclusive.

Assays:
[1] = qHTS RealTime-Glo MT Cell Viability Assay in HEK293 cells - 40 hour (AID 1224874); conditions: RealTime-Glo luminescence; max response: active compounds read low; note: nearly all actives have a fitted effect of over 50% in size; note: potency is the fitted concentration of half-maximal effect
Method in brief: (§1)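 Tox21 screen in HEK293 using RealTime-Glo MT chemistry, with cells and reagent co-dispensed. Luminescence proportional to viable cell number was captured at intervals during 40 h compound exposure at 37 C.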

[2] = A CellTox Green Cytotoxicity Assay to monitor cytotoxicity in HEK293 cells - 24 hour (AID 1224875); note: nearly all actives have a fitted effect of over 45% in size; note: potency is the fitted concentration of half-maximal effect; for activity change: series mostly up to about 77 µM
Method in brief: (§2)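 Seeding of HEK293 cells together with cytotoxicity dye preceded a 5 h incubation at 37 C/5% CO2. Test compounds in DMSO were then added and fluorescence monitored across 40 h.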

[3] = A CellTox Green Cytotoxicity Assay to monitor cytotoxicity in HepG2 cells - 16 hour (AID 1224876); note: nearly all actives have a fitted effect of over 45% in size; note: potency is the fitted concentration of half-maximal effect
Method in brief: (§3)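 Nonlytic assay: viable cells exclude the dye, so fluorescence scales with cell death. HepG2 at 600 cells/well, compounds added after 5 h, signal read across 40 h.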

[4] = A CellTox Green Cytotoxicity Assay to monitor cytotoxicity in HepG2 cells - 24 hour (AID 1224878); note: nearly all actives have a fitted effect of over 45% in size; note: potency is the fitted concentration of half-maximal effect
Method in brief: as §3

[5] = qHTS RealTime-Glo MT Cell Viability Assay in HEK293 cells - 0 hour (AID 1224880); note: top concentration of the series differs between compounds; nearly all actives have a fitted effect of over 45% in size
Method in brief: as §1

[6] = A CellTox Green Cytotoxicity Assay to monitor cytotoxicity in HEK293 cells - 32 hour (AID 1224881); note: nearly all actives have a fitted effect of over 40% in size; note: potency is the fitted concentration of half-maximal effect
Method in brief: as §2

[7] = A CellTox Green Cytotoxicity Assay to monitor cytotoxicity in HepG2 cells - 0 hour (AID 1224882); note: nearly all actives have a fitted effect of over 35% in size; note: potency is the fitted concentration of half-maximal effect
Method in brief: as §3

[8] = A CellTox Green Cytotoxicity Assay to monitor cytotoxicity in HepG2 cells - 40 hour (AID 1224879); note: nearly all actives have a fitted effect of over 40% in size; note: potency is the fitted concentration of half-maximal effect
Method in brief: as §3

[9] = A CellTox Green Cytotoxicity Assay to monitor cytotoxicity in HepG2 cells - 32 hour (AID 1224883); note: nearly all actives have a fitted effect of over 50% in size; note: potency is the fitted concentration of half-maximal effect
Method in brief: as §3

[10] = qHTS RealTime-Glo MT Cell Viability Assay in HepG2 cells - 32 hour (AID 1224877); note: nearly all actives have a fitted effect of over 55% in size; note: potency is the fitted concentration of half-maximal effect
Method in brief: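 Luminescence read-out: viable HepG2 cells reduce a prosubstrate to a NanoLuc substrate, giving a signal proportional to live cell number. Reads taken at 0, 8, 16, 24, 32 and 40 h of compound exposure at 37 C.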
% is set by controls: 0 for no effect and ±100 for the full control effect.

CC(C)(c1cc(Br)c(OCCO)c(Br)c1)c1cc(Br)c(OCCO)c(Br)c1
active: Potency [1] 12 µM
inactive: Potency [2] | Potency [3] | Potency [4] | Potency [5] | Potency [6] | Potency [7]

Cc1cc(C)c(C=O)c(C)c1
inactive: max response [1] 8.02% | Potency [2] | Potency [3] | Potency [4] | Potency [8] | Potency [7] | Potency [9]

NCCCC(O)(P(=O)(O)O)P(=O)(O)O
inactive: max response [1] 12.2% | Potency [2] | Potency [10] | Potency [4] | Potency [8] | Potency [5] | Potency [6]

CC1CCCNC1 (configuration not stated)
inactive: max response [1] -11.1% | Potency [2] | Potency [3] | Potency [10] | Potency [5] | Potency [7] | Potency [9]

CCc1c(C(=O)O)c(=O)cnn1-c1ccc(Cl)cc1
inactive: max response [1] 18.5% | Potency [2] | Potency [3] | Potency [4] | Potency [8] | Potency [5] | Potency [7] | Potency [9]

CCCCCCOc1cc(C)c(O)c(C)c1C
active: Potency [1] 19.7 µM | Potency [2] 44.2 µM | Potency [3] 24.8 µM | Potency [8] 24.8 µM | Potency [6] 44.2 µM | Potency [9] 24.8 µM
inactive: Potency [5]

CN1[C@@H]2CC[C@@H]1CC(OC(=O)C(CO)c1ccccc1)C2 (some centres not stated)
inactive: max response [1] -6.75% | Potency [2] | Potency [3] | Potency [4] | Potency [8] | Potency [5] | Potency [7] | Potency [9]

C[C@@H]1CC[C@H]2C(C)(C)[C@H]3C[C@@]12CC[C@@]3(C)O
active: Potency [2] 38.8 µM | Potency [4] 48.9 µM | Potency [8] 54.9 µM | Potency [6] 38.8 µM | Potency [9] 54.9 µM
inactive: max response [1] -18.5% | Potency [10] | Potency [5] | Potency [7]

CCCCCCCCCCCCOC(=O)c1cc(O)c(O)c(O)c1
inactive: Potency [5] | Potency [7]
active: Potency [1] 3.45 µM and 3.47 µM | Potency [2] 54.7 µM and 49 µM | Potency [3] 48.8 µM and 38.9 µM | Potency [4] 48.8 µM and 49 µM | Potency [8] 48.8 µM and 54.9 µM | Potency [6] 48.8 µM and 49 µM | Potency [9] 48.8 µM and 54.9 µM

O=C(O)CCCCCCC(=O)O
inactive: max response [1] 12.4% | Potency [2] | Potency [3] | Potency [4] | Potency [8] | Potency [5] | Potency [6] | Potency [7] | Potency [9]

CC(C)c1ccc(O)c(C(C)C)c1
active: Potency [2] 21.9 µM | Potency [3] 43.6 µM | Potency [4] 27.5 µM | Potency [8] 27.5 µM | Potency [6] 21.9 µM | Potency [9] 27.5 µM
inactive: max response [1] -12.3% | Potency [5] | Potency [7]

CN(C)c1ccc(N=Nc2ccccc2C(=O)O)cc1
inactive: max response [1] 2% | Potency [2] | Potency [3] | Potency [4] | Potency [5] | Potency [6] | Potency [7] | Potency [9]

CCCCCCC(C)Nc1ccc(Nc2ccccc2)cc1 (configuration not stated)
active: Potency [1] 21.9 µM
inactive: Potency [2] | Potency [3] | Potency [8] | Potency [6] | Potency [7] | Potency [9]

O=S(O)O
inactive: max response [1] 7.9% | activity change [2] -0.851% [at 15.8 µM, active compounds read high] | cytotoxicity increase [3] -6.63% [at 15.8 µM] | cytotoxicity [4] -9.86% [at 15.8 µM] | cytotoxicity increase [8] -12.9% [at 15.8 µM] | activity change, negative = cytotoxicity [5] 10.2% [at 15.8 µM] | cytotoxicity increase [6] 0.593% [at 15.8 µM] | cytotoxicity [7] -14.5% [at 15.8 µM] | cytotoxicity increase [9] -11% [at 15.8 µM]

CCCCCCCC/C=C\CCCCCCCC(=O)NCc1ccc(O)c(OC)c1
inactive: Potency [2] | Potency [3] | Potency [5] | Potency [6] | Potency [7] | Potency [9]
active: Potency [1] 4.25 µM

C=CC(=O)OCCN(CC)CC
inactive: max response [1] 3.34% | Potency [2] | Potency [10] | Potency [4] | Potency [8] | Potency [5] | Potency [6] | Potency [7] | Potency [9]

CNC(=O)c1cc(Oc2ccc(NC(=O)Nc3ccc(Cl)c(C(F)(F)F)c3)cc2)ccn1
active: Potency [1] 3.01 µM
inactive: Potency [2] | Potency [3] | Potency [4] | Potency [5] | Potency [6] | Potency [7]

O=C(O)CCn1c2c(c3ccccc31)C[C@H](NS(=O)(=O)c1ccc(F)cc1)CC2
inactive: max response [1] 8.69% | Potency [2] | Potency [3] | Potency [4] | Potency [8] | Potency [5] | Potency [6] | Potency [7] | Potency [9]

COC(=O)CC(C)CCC=C(C)C (configuration not stated)
inactive: max response [1] 7.75% | Potency [2] | Potency [10] | Potency [4] | Potency [8] | Potency [5] | Potency [6] | Potency [7] | Potency [9]

CCCCN(CCCC)CCC(O)c1cc2c(Cl)cc(Cl)cc2c2cc(C(F)(F)F)ccc12 (configuration not stated)
inactive: max response [1] -17.9% | Potency [2] | Potency [3] | Potency [5] | Potency [6] | Potency [7]
active: Potency [8] 23.9 µM

COC(=O)C1=C(C)NC(C)=C(C(=O)OCCCN2CCC(c3ccccc3)(c3ccccc3)CC2)C1c1cccc([N+](=O)[O-])c1 (configuration not stated)
inactive: Potency [2] | Potency [3] | Potency [4] | Potency [5] | Potency [6] | Potency [7]
active: Potency [1] 10.7 µM

CCCCCCCC/C=C/CCCOC(C)=O
inactive: max response [1] 4.7% | Potency [2] | Potency [3] | Potency [4] | Potency [5] | Potency [6] | Potency [7] | Potency [9]

CCOC(=O)COc1ccc(C)cc1
inactive: max response [1] 0.285% | Potency [2] | Potency [3] | Potency [4] | Potency [8] | Potency [5] | Potency [6] | Potency [7] | Potency [9]

C[Si](C)(C)Cl
inactive: max response [1] 8.44% | Potency [2] | Potency [10] | Potency [4] | Potency [8] | Potency [5] | Potency [6] | Potency [9]

OCCC(O)CO (configuration not stated)
inactive: max response [1] 15.6% | Potency [2] | Potency [10] | Potency [8] | Potency [5] | Potency [6] | Potency [7] | Potency [9]

Nc1ncnc2c1ncn2[C@@H]1O[C@H](COP(=O)(O)O)[C@@H](O)[C@H]1O
inactive: max response [1] 3.96% | Potency [2] | Potency [10] | Potency [4] | Potency [8] | Potency [5] | Potency [6] | Potency [7] | Potency [9]

COc1nccnc1CC(C)C
inactive: max response [1] 10.2% | Potency [2] | Potency [10] | Potency [4] | Potency [8] | Potency [5] | Potency [6] | Potency [7] | Potency [9]

N#CSCSc1nc2ccccc2s1
active: Potency [1] 19.5 µM | Potency [2] 11 µM | Potency [4] 43.6 µM | Potency [8] 21.9 µM | Potency [6] 12.3 µM | Potency [9] 24.5 µM
inactive: Potency [5] | Potency [7]

CCN1CCN(c2cc(-c3ccc(F)cc3)c3c(n2)CCCCCC3)CC1
inactive: max response [1] -18.7% | activity change [2] 2.45% [at 15.8 µM, active compounds read high] | activity change, negative = cytotoxic [10] -10.2% [at 15.8 µM] | activity change, negative = cytotoxicity [5] 9.2% [at 15.8 µM] | cytotoxicity [7] -0.25% [at 15.8 µM] | cytotoxicity increase [9] 34% [at 15.8 µM]

Nc1ccc2cc3ccc(N)cc3nc2c1
active: Potency [1] 436 nM and 2.13 µM | Potency [2] 43.6 µM and 21.3 µM | Potency [4] 49 µM and 23.9 µM | Potency [8] 49 µM and 21.3 µM | Potency [6] 43.6 µM and 21.3 µM | Potency [7] 49 µM and 23.9 µM | Potency [9] 49 µM and 21.3 µM
inactive: Potency [5]

ClC/C=C\CCl
inactive: max response [1] -46.5% | Potency [2] | Potency [10] | Potency [8] | Potency [5] | Potency [6] | Potency [9]

CC1CCCCC1
inactive: max response [1] 5.61% | Potency [2] | Potency [10] | Potency [5] | Potency [6] | Potency [7] | Potency [9]

CCCCCCCCCCOCC(O)CN (configuration not stated)
inactive: Potency [7]
active: Potency [1] 23.9 µM | Potency [2] 23.9 µM | Potency [10] 15.1 µM | Potency [4] 15.1 µM | Potency [6] 26.8 µM | Potency [9] 13.4 µM

CCc1cccc(CC)c1N(COC)C(=O)CS(=O)(=O)O
inactive: max response [1] 20.8% | Potency [2] | Potency [4] | Potency [8] | Potency [5] | Potency [7] | Potency [9]

COc1cc(C=C2CCC/C(=C\c3ccc(O)c(OC)c3)C2=O)ccc1O
active: Potency [1] 21.3 µM | Potency [10] 23.9 µM | Potency [4] 23.9 µM | Potency [8] 21.3 µM | Potency [9] 21.3 µM
inactive: Potency [2] | Potency [6] | Potency [7]

CCCCCCCCCCCCCCCC
inactive: max response [1] 15.7% | Potency [2] | Potency [10] | Potency [8] | Potency [5] | Potency [6] | Potency [7] | Potency [9]

C[Si](C)O[Si](C)C
inactive: max response [1] -8.35% | Potency [3] | Potency [10] | Potency [4] | Potency [8] | Potency [5] | Potency [6] | Potency [7] | Potency [9]

O=C1OC(OC(=O)c2cccnc2Nc2cccc(C(F)(F)F)c2)c2ccccc21 (configuration not stated)
inactive: max response [1] -1.07% | Potency [3] | Potency [10] | Potency [4] | Potency [8] | Potency [5] | Potency [6] | Potency [7] | Potency [9]

Cc1ccc(-n2[nH]c(C)c(N=Nc3cccc(-c4cccc(C(=O)O)c4)c3O)c2=O)cc1C
active: Potency [1] 21.3 µM
inactive: Potency [2] | Potency [4] | Potency [8] | Potency [5] | Potency [6] | Potency [7] | Potency [9]

C/C=C/C(=O)Oc1c(CCCCCC(C)C)cc([N+](=O)[O-])cc1[N+](=O)[O-]
active: Potency [1] 7.76 µM | Potency [2] 38.9 µM | Potency [10] 38.9 µM | Potency [4] 38.9 µM | Potency [8] 38.9 µM | Potency [6] 38.9 µM | Potency [9] 38.9 µM
inactive: Potency [5] | Potency [7]

Cc1cccc(Br)c1
inactive: max response [1] 0.0661% | Potency [2] | Potency [10] | Potency [4] | Potency [8] | Potency [5] | Potency [7] | Potency [9]

Cc1c(-c2ccc(O)cc2)n(Cc2ccc(OCCN3CCCCCC3)cc2)c2ccc(O)cc12
active: Potency [1] 3.38 µM | Potency [2] 21.3 µM | Potency [4] 19 µM | Potency [6] 19 µM | Potency [9] 10.7 µM
inactive: Potency [5] | Potency [7]

CS(C)(=O)=O
active: Potency [6] 19.5 µM
inactive: max response [1] -3.02% | Potency [3] | Potency [10] | Potency [4] | Potency [8] | Potency [5] | Potency [7] | Potency [9]
